# From PubChem BioAssay (NCI)
# Values joined by “and” are separate entries in the source; they are usually repeats but may differ in a detail not shown here. Equal entries are not always repeated. About 83,000 compounds went through this panel and 20% of them were active in at least one assay; those are over-represented in the sample as a whole.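 How to read the values: 0–100, growth inhibition (40 = 60% inhibited); 0, no net growth; -100 to 0, cell death (-40 = 40% of starting cells died; -100 = all dead).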 Active and inactive are the calls of the source. Rule for the calls: active = growth percent below 10; inactive = the rest.
# Test system: SK-OV-3 ovarian
# Experiment: NCI-60 one-dose screen, 48 h (100 = growth as untreated, 0 = no growth, -100 = all killed)
# Details: 10 µM
row,SMILES,growth
1,Cc1cc(C)c(N2C(=O)CC(Sc3ccccc3N)C2=O)c(C)c1 (stereo unspecified),71.6% (inactive)
2,COc1cc(N)ccc1Nc1c2ccccc2nc2ccccc12,93.9% (inactive)
3,O=[N+]([O-])c1cc(S(=O)(=O)Nc2ccccc2)ccc1Cl,96.3% (inactive)
4,CCOC(=O)[C@]1(Br)CC[C@@]1(Br)C(=O)OCC,112% (inactive)
5,N#C/C(=C/N1C(=O)/C(=C/c2ccc([N+](=O)[O-])cc2)SC1=S)c1nc2ccccc2s1,82.4% (inactive)
6,Cn1ncc2cc3c(Nc4ccc(Cl)cc4)cccc3nc21,94.7% (inactive)
7,S=P(N1CC1)(N1CC1)N1CC1,110% (inactive) and 108% (inactive)
8,O=C1c2cccc3cc([N+](=O)[O-])cc(c23)C(=O)N1CCN1CCCC1,-0.119% (active)
9,N#CC(=C1C=CC(=NO)C=C1)c1ccccc1,37.8% (inactive)
10,Cc1cc(N=C2C=CC(=[N+](C)C)C=C2)c(N)cc1N,105% (inactive)
11,CN(C)CCNc1cccc2sc3ccc(O)cc3c(=O)c12,51.1% (inactive)
12,O=C(NC(=S)Nc1ccccn1)c1ccccc1,107% (inactive)
13,Cn1c2nc3ccccc3c-2nc2ccccc21,91.2% (inactive) and 90.8% (inactive)
14,CCC(C)(c1ccc(O)c(C)c1)c1ccc(O)c(C)c1,50.8% (inactive)
15,O=Nc1ccc(Nc2ccccc2)cc1,108% (inactive)
16,O=c1[nH]cc(/C=N\Nc2ccccc2)c(=O)[nH]1,62.2% (inactive)
17,CN(C)c1ccc(/C=C/c2ccnc3ccccc23)cc1N,72% (inactive)
18,COc1cccc(C(c2cc3c(cc2O)OCO3)N2CCOCC2)c1OC (stereo unspecified),101% (inactive)
19,O=C1C=CC(=O)N1c1ccc(N2C(=O)C=CC2=O)cc1,97.3% (inactive)
20,CC(=O)O[C@H]1C(=O)[C@@]2(C)[C@H]([C@H](OC(=O)c3ccccc3)[C@]3(O)C[C@H](OC(=O)[C@H](O)[C@@H](NC(=O)c4ccccc4)c4ccccc4)C(C)=C1C3(C)C)[C@]1(OC(C)=O)CO[C@@H]1C[C@@H]2O,42.9% (inactive) and 12.8% (inactive)
21,CCC(=O)Oc1ccc(/C=N/NC(N)=S)nc1,78% (inactive)
22,COc1ccc(C(C#N)=C2C=CC(=NO)C=C2)cc1,114% (inactive)
23,CN(CC(=O)O)c1ccc(/C=C/c2ccnc3ccccc23)cc1,91.3% (inactive)

# Test system: IGROV1 ovarian
# Experiment: as above
# Details: 10 µM
row,SMILES,growth
1,Cc1cc(C)c(N2C(=O)CC(Sc3ccccc3N)C2=O)c(C)c1 (stereo unspecified),92% (inactive)
2,COc1cc(N)ccc1Nc1c2ccccc2nc2ccccc12,60.8% (inactive)
3,O=[N+]([O-])c1cc(S(=O)(=O)Nc2ccccc2)ccc1Cl,96.1% (inactive)
4,CCOC(=O)[C@]1(Br)CC[C@@]1(Br)C(=O)OCC,52.1% (inactive)
5,N#C/C(=C/N1C(=O)/C(=C/c2ccc([N+](=O)[O-])cc2)SC1=S)c1nc2ccccc2s1,69.8% (inactive)
6,Cn1ncc2cc3c(Nc4ccc(Cl)cc4)cccc3nc21,95.8% (inactive)
7,S=P(N1CC1)(N1CC1)N1CC1,101% (inactive) and 78.2% (inactive)
8,O=C1c2cccc3cc([N+](=O)[O-])cc(c23)C(=O)N1CCN1CCCC1,-2.59% (active)
9,N#CC(=C1C=CC(=NO)C=C1)c1ccccc1,24.5% (inactive)
10,Cc1cc(N=C2C=CC(=[N+](C)C)C=C2)c(N)cc1N,109% (inactive)
11,CN(C)CCNc1cccc2sc3ccc(O)cc3c(=O)c12,50.1% (inactive)
12,O=C(NC(=S)Nc1ccccn1)c1ccccc1,78.7% (inactive)
13,Cn1c2nc3ccccc3c-2nc2ccccc21,79.8% (inactive) and 61.6% (inactive)
14,CCC(C)(c1ccc(O)c(C)c1)c1ccc(O)c(C)c1,85.5% (inactive)
15,O=Nc1ccc(Nc2ccccc2)cc1,102% (inactive)
16,O=c1[nH]cc(/C=N\Nc2ccccc2)c(=O)[nH]1,53.9% (inactive)
17,CN(C)c1ccc(/C=C/c2ccnc3ccccc23)cc1N,65.7% (inactive)
18,COc1cccc(C(c2cc3c(cc2O)OCO3)N2CCOCC2)c1OC (stereo unspecified),101% (inactive)
19,O=C1C=CC(=O)N1c1ccc(N2C(=O)C=CC2=O)cc1,105% (inactive)
20,CC(=O)O[C@H]1C(=O)[C@@]2(C)[C@H]([C@H](OC(=O)c3ccccc3)[C@]3(O)C[C@H](OC(=O)[C@H](O)[C@@H](NC(=O)c4ccccc4)c4ccccc4)C(C)=C1C3(C)C)[C@]1(OC(C)=O)CO[C@@H]1C[C@@H]2O,-24.8% (active) and 39.1% (inactive)
21,CCC(=O)Oc1ccc(/C=N/NC(N)=S)nc1,45% (inactive)
22,COc1ccc(C(C#N)=C2C=CC(=NO)C=C2)cc1,60.9% (inactive)
23,CN(CC(=O)O)c1ccc(/C=C/c2ccnc3ccccc23)cc1,77.4% (inactive)
